Data published in PubChem BioAssay (NCI).
The panel holds about 83,000 compounds, 20% with a hit somewhere; the sample as a whole holds those more often.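 48-hour exposure, single concentration, 96-well plates; percent growth endpoint where 0 means no net growth. Active: below 10.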 A number with no mark means an inactive call. The source made the active and inactive calls.

How the values were obtained:
Experiment in all cases: NCI-60 one-dose screen, 48 h (100 = growth as untreated, 0 = no growth, -100 = all killed)
Conditions in all cases: 10 µM
[1] = test system: SN12C renal
[2] = test system: UO-31 renal
[3] = test system: TK-10 renal
[4] = test system: ACHN renal
[5] = test system: CAKI-1 renal
[6] = test system: A498 renal
[7] = test system: CCRF-CEM leukemia
[8] = test system: MOLT-4 leukemia
[9] = test system: SR leukemia

With `O=C1/C(=C\c2ccc(F)cc2)CN(C(=O)c2ccc([N+](=O)[O-])cc2)C/C1=C\c1ccc(F)cc1` the growth [1] was 46.9%, the growth [2] was 24.3% and the growth [3] was 87.3%. The growth [4] was 44.3%, the growth [5] was 39.4% and the growth [6] was 52%. For the same compound, the growth [7] was 7.75% (active), the growth [8] was 27.2% and the growth [9] was -19.3% (active).

`CCCC(F)C(=O)O` (configuration not stated) showed a growth [1] of 100%, a growth [2] of 77.7% and a growth [3] of 98%. It also gave a growth [4] of 106%, a growth [5] of 86.2% and a growth [6] of 98.5%. The growth [7] was 94.5%, the growth [8] was 93% and the growth [9] was 91.2%.

`COc1cc(/C=C/C(=O)c2ccc(Cl)cc2)ccc1OS(=O)(=O)c1ccc(C)cc1` showed a growth [1] of 86.6%, a growth [2] of 74.2% and a growth [3] of 116%. For the same compound, the growth [4] was 94.3%, the growth [5] was 82.5% and the growth [6] was 86.3%. The growth [7] was 12.9%, the growth [8] was -2.36% (active) and the growth [9] was -13.8% (active).

In the case of `COc1ccc(-c2nn(-c3cccc(NC(=O)c4cc(C(F)(F)F)cc(C(F)(F)F)c4)c3)cc2-c2ccncc2)cc1Cl`, the growth [1] was 78.1%, the growth [2] was 43% and the growth [3] was 85.5%. The growth [4] was 66.2%, the growth [5] was 50.1% and the growth [6] was 39.7%. The growth [7] was 64.4%, the growth [8] was 69.5% and the growth [9] was 36.3%.

`O=C(Nc1cccc(-n2cc(-c3ccncc3)c(-c3cc(O)cc(Cl)c3)n2)c1)c1ccc(N2CCOCC2)c(C(F)(F)F)c1` was tested, and the growth [1] was 46.4%, the growth [2] was 3.98% (active) and the growth [3] was 70.3%. For the same compound, the growth [4] was 20.7%, the growth [5] was 14.8% and the growth [6] was 72.7%. The growth [7] was 13.1%, the growth [8] was -29.7% (active) and the growth [9] was -12.4% (active).

For `CCCCCCCCCCCCCCCC(=O)OC1[C@@H](OC(=O)CCCCCCCCCCCCCCC)[C@@H](C(=O)N[C@@H](CCCCN)C(=O)OC)O[C@H]1n1cnc2c(=O)[nH]c(NC(=O)C(C)C)nc21` (some centres not stated), the growth [1] was 105%, the growth [2] was 87.1% and the growth [3] was 101%. It also gave a growth [4] of 102%, a growth [5] of 94% and a growth [6] of 98.1%. For the same compound, the growth [7] was 86%, the growth [8] was 93.4% and the growth [9] was 9.69% (active).

`Cc1ccc(C(=O)N2C/C(=C/c3ccccc3)C(=O)/C(=C/c3ccccc3)C2)cc1` showed a growth [1] of 79.5%, a growth [2] of 56.6% and a growth [3] of 96.7%. It also gave a growth [4] of 72.6%, a growth [5] of 63.2% and a growth [6] of 71.7%. The growth [7] was 23.3%, the growth [8] was 32.6% and the growth [9] was -12.4% (active).

`CCC(=O)N1C/C(=C/c2ccc(Cl)cc2)C(=O)/C(=C/c2ccc(Cl)cc2)C1` was tested, and the growth [1] was -26.1% (active), the growth [2] was -94% (active) and the growth [3] was -30.6% (active). The growth [4] was -50.7% (active), the growth [5] was -20.7% (active) and the growth [6] was -26.7% (active). For the same compound, the growth [7] was -11.1% (active), the growth [8] was -8.59% (active) and the growth [9] was -27.9% (active).

`CC1(C)Cc2c(sc3ncn4nc(-c5ccc(O)cc5)nc4c23)CO1` gave a growth [1] of 63.5%, a growth [2] of 44.3% and a growth [3] of 56.4%. The growth [4] was 67.6%, the growth [5] was 76.7% and the growth [6] was -9.39% (active). It also gave a growth [7] of 70.5%, a growth [8] of 69.4% and a growth [9] of 22.8%.

In the case of `N=C(N)c1ccc(-c2ccc(-c3cccs3)s2)cc1`, the growth [1] was 85.9%, the growth [2] was 17.1% and the growth [3] was 67.8%. For the same compound, the growth [4] was 85.8%, the growth [5] was 85.2% and the growth [6] was -25.9% (active). For the same compound, the growth [7] was -36.1% (active), the growth [8] was -48.6% (active) and the growth [9] was -35.6% (active).

For `O=C1/C(=C\c2ccc(Cl)cc2)CN(C(=O)c2ccccc2)C/C1=C\c1ccc(Cl)cc1`, the growth [1] was 36.8%, the growth [2] was 2.38% (active) and the growth [3] was 94.7%. The growth [4] was 47.4%, the growth [5] was 32.4% and the growth [6] was 84.2%. For the same compound, the growth [7] was 11.2%, the growth [8] was 21.5% and the growth [9] was -20.1% (active).

In the case of `CCN(CC)CCC(=O)Nc1cccc2c1C(=O)c1c(c(O)c3ccccc3c1O)C2=O`, the growth [1] was 59.5%, the growth [2] was -68% (active) and the growth [3] was 95.6%. It also gave a growth [4] of 21.6%, a growth [5] of 14% and a growth [6] of 71.4%. The growth [7] was -3.1% (active), the growth [8] was 2.61% (active) and the growth [9] was 6.44% (active).

With `O=S(=O)(NCCCNc1nccc(-c2c(-c3ccc(F)cc3)nc3sccn23)n1)c1ccc(F)cc1` the growth [1] was 52.3%, the growth [2] was 3.14% (active) and the growth [3] was 38.3%. It also gave a growth [4] of 30.8%, a growth [5] of 29.9% and a growth [6] of 56.3%. The growth [7] was 17.5%, the growth [8] was 22.6% and the growth [9] was 25.5%.

With `O=C(Nc1ccc(OS(=O)(=O)c2ccccc2)cc1)C12CC3CC(CC(C3)C1)C2` the growth [1] was 63.5%, the growth [2] was 44.6% and the growth [3] was 68.6%. It also gave a growth [4] of 78.5%, a growth [5] of 54.7% and a growth [6] of 14.4%. The growth [7] was 40.2%, the growth [8] was 39.5% and the growth [9] was 11.2%.

With `COc1ccc(S(=O)(=O)Nc2c(/C=C\c3cc(OC)c(OC)c(OC)c3)ccc(OC)c2O)cc1` the growth [1] was 20.9%, the growth [2] was 39.9% and the growth [3] was 39.9%. For the same compound, the growth [4] was 22.7%, the growth [5] was 32.9% and the growth [6] was -19.9% (active). For the same compound, the growth [7] was 13.5%, the growth [8] was 8.7% (active) and the growth [9] was 10.5%.

In the case of `Cc1cccc(C)c1NC(=O)c1sc2nc3c(cc2c1N)C(=O)CCC3`, the growth [1] was 90.1%, the growth [2] was 79.5% and the growth [3] was 88.7%. The growth [4] was 89.6%, the growth [5] was 52% and the growth [6] was -8.11% (active). It also gave a growth [7] of 66.5%, a growth [8] of 96.2% and a growth [9] of 69.1%.

`O=C(O)CC(Cl)C(Cl)CC(=O)O` (configuration not stated) gave a growth [1] of 102%, a growth [2] of 81.1% and a growth [3] of 95.7%. For the same compound, the growth [4] was 103%, the growth [5] was 91.6% and the growth [6] was 105%. For the same compound, the growth [7] was 89.9%, the growth [8] was 97.1% and the growth [9] was 0.349% (active).

In the case of `Cc1nc2c(c(=O)[nH]1)OCN(Cc1ccccc1)C2`, the growth [1] was 104%, the growth [2] was 79.3% and the growth [3] was 119%. For the same compound, the growth [4] was 104%, the growth [5] was 103% and the growth [6] was 75.5%. The growth [7] was 90.5%, the growth [8] was 95.9% and the growth [9] was 93.6%.

Compound `C#Cc1ccc(-n2c(/C=C/c3ccc(C(F)(F)F)cc3)nc3ncccc3c2=O)cc1` has a growth [1] of 26.6%, a growth [2] of 11.6% and a growth [3] of 11.4%. The growth [4] was 19%, the growth [5] was 14.9% and the growth [6] was 43.7%. For the same compound, the growth [7] was 3.18% (active), the growth [8] was 10.2% and the growth [9] was 0.507% (active).

With `COc1cccc(C(=O)Nc2ccc(CN3CCc4nc5cc(OC)c(OC)cc5cc43)cc2)c1` the growth [1] was 54.1%, the growth [2] was 27.5% and the growth [3] was 42.4%. It also gave a growth [4] of 36.9%, a growth [5] of 21.7% and a growth [6] of 20.5%. The growth [7] was 28.7%, the growth [8] was 25.7% and the growth [9] was 24.1%.

In the case of `COc1ccc(-c2nn(-c3cccc(NC(=O)Nc4cc(C(F)(F)F)cc(C(F)(F)F)c4)c3)cc2-c2ccncc2)cc1Cl`, the growth [1] was 18.9%, the growth [2] was -11.6% (active) and the growth [3] was 11.8%. The growth [4] was 11%, the growth [5] was -12.3% (active) and the growth [6] was -16.5% (active). The growth [7] was -17.8% (active), the growth [8] was -15.3% (active) and the growth [9] was -19.6% (active).

`CCOC(=O)N1C/C(=C/c2ccc(Cl)cc2)C(=O)/C(=C/c2ccc(Cl)cc2)C1` was tested, and the growth [1] was 72.2%, the growth [2] was 45.2% and the growth [3] was 99.5%. It also gave a growth [4] of 74.7%, a growth [5] of 65.5% and a growth [6] of 79.7%. For the same compound, the growth [7] was 26%, the growth [8] was 21.5% and the growth [9] was -5.62% (active).

Compound `COc1cc(Cl)cc(-c2nn(-c3cccc(NC(=O)c4ccc(Cl)c(Cl)c4)c3)cc2-c2ccncc2)c1` has a growth [1] of 69.6%, a growth [2] of 43.5% and a growth [3] of 104%. The growth [4] was 63.9%, the growth [5] was 63.6% and the growth [6] was -0.943% (active). It also gave a growth [7] of 59.2%, a growth [8] of 54.9% and a growth [9] of 43.6%.

With `O=C(Nc1cccc(-n2cc(-c3ccncc3)c(-c3ccc(O)c(Cl)c3)n2)c1)c1ccc(Cl)c(Cl)c1` the growth [1] was 70.9%, the growth [2] was 36.3% and the growth [3] was 104%. The growth [4] was 49%, the growth [5] was 13% and the growth [6] was 74.6%. The growth [7] was 33%, the growth [8] was 45.8% and the growth [9] was 15.1%.

`COc1cc2cc3c(nc2cc1OC)CCN3Cc1ccc(NC(=O)Nc2cc(C(F)(F)F)cc(C(F)(F)F)c2)cc1` gave a growth [1] of 74.3%, a growth [2] of 57.7% and a growth [3] of 85.6%. It also gave a growth [4] of 69.6%, a growth [5] of 69.4% and a growth [6] of 58.4%. It also gave a growth [7] of 51.7%, a growth [8] of 36.9% and a growth [9] of 55.2%.

Compound `Fc1cc(C(F)(F)F)ccc1-c1cncnc1NC1CCCCCC1` has a growth [1] of 89.7%, a growth [2] of 79.9% and a growth [3] of 113%. For the same compound, the growth [4] was 91.5%, the growth [5] was 85.5% and the growth [6] was 49.6%. The growth [7] was 91.2%, the growth [8] was 98.1% and the growth [9] was 118%.

`CCOCC(=O)C(C#N)c1ccc(Cl)c(Cl)c1` (configuration not stated) gave a growth [1] of 97.8%, a growth [2] of 82.8% and a growth [3] of 105%. The growth [4] was 91.3%, the growth [5] was 90% and the growth [6] was 91.6%. The growth [7] was 86.8%, the growth [8] was 101% and the growth [9] was 88.2%.

In the case of `FC(F)(F)c1ccc2nc(-c3nc(-c4ccccc4)n4ccccc34)[nH]c2c1`, the growth [1] was 53%, the growth [2] was 80.9% and the growth [3] was 94.2%. For the same compound, the growth [4] was 81.1%, the growth [5] was 99.9% and the growth [6] was 107%. The growth [7] was 52%, the growth [8] was 47.8% and the growth [9] was 19.6%.
